Most compounds without a hit are left out; they make up all but 9.2% or so of the library.
LMNA splice mod: modulators of lamin A splicing; Potency, µM (series often up to 46.1 µM), inactives show top-dose ratio change, negative = inhibition, actives largely listed as inhibitors; HeLa LMNA splicing GFP/RFP minigene ratio, 48 h; 200,000 compounds, 0.01% hits; AID 1487; active means well fitted inhibition curve with a large enough effect in the signal ratio, with a control signal flat, not every such curve was filed as active; inconclusive means small, poorly fitted or top-dose-only effect, or effect the other way, or a change in a side signal; the % refers to the signal ratio; further: on the % scale 0 is the no-effect control and ±100 the full control effect
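S3 HeLa cells stably expressing lamin A-EGFP splicing minigene plus DsRed2, 600 cells/well, 48 h compound exposure at 37C. Laser-scanning cytometry; analysed as GFP (500-530 nm)/RFP (575-640 nm) total intensity ratio; 0.5% DMSO vehicle.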
ALDH1A1 block: blocks purified human ALDH1A1 activity | Purified ALDH1A1, NADH fluorescence, propionaldehyde substrate | Potency, µM (series often up to 75.3 µM), without a hit: at the highest dose activity, negative = inhibition, hits mostly inhibitors | 220,000 compounds, 7.3% hits | AID 1030;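 further: plate controls were no enzyme wells and a reference inhibitor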
Target sequence (P00352 whole entry, looked up): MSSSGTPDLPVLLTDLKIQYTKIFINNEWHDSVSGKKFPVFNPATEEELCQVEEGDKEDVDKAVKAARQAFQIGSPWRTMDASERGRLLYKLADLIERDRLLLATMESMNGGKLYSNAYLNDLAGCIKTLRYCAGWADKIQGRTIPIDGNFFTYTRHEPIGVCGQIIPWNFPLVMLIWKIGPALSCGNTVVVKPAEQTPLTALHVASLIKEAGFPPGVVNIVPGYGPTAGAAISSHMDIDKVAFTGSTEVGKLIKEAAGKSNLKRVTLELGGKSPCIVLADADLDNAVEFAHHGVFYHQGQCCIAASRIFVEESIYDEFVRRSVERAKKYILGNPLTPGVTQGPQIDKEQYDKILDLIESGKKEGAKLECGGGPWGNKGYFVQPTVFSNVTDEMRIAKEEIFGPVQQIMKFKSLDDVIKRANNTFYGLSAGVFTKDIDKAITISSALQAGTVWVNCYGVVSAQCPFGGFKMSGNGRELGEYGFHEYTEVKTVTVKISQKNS
HttQ103 aggreg: inhibitors of mutant huntingtin aggregate formation in PC12 cells; PC12 HttQ103-GFP aggregates, Acumen cytometry, 40 h; Potency, µM (series often up to 46.1 µM), without a hit: top-dose activity change, negative = inhibition, most hits filed as inhibitors; 220,000 compounds, 1.1% hits; active means well fitted curve in the direction sought with a large enough effect; inconclusive means small, poorly fitted or top-dose-only effect, or another doubt; inactive means no such curve, though single readings can be large; an effect the other way counts as inactive or inconclusive; further: on the % scale 0 is the no-effect control and ±100 the full control effect; nearly all actives have a fitted effect of over 60% in size
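Ecdysone-promoter PC12 model expressing HTT exon 1 Q103 fused to GFP, induced by tebufenozide at 100 nM final. Compounds titrated; aggregates sized 1–25 µm scored on a 488 nm laser cytometer.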
HPGD block: inhibitors of human 15-hydroxyprostaglandin dehydrogenase (HPGD) | P15428 | purified HPGD, NADH fluorescence kinetic, PGE2 substrate | Potency, µM, inactives show at the top dose activity change, negative = inhibition, most hits filed as inhibitors | 150,000 compounds, 4.3% hits; further: on the % scale 0 is the no-effect control and ±100 the full control effect
Target sequence (P15428 whole entry, looked up): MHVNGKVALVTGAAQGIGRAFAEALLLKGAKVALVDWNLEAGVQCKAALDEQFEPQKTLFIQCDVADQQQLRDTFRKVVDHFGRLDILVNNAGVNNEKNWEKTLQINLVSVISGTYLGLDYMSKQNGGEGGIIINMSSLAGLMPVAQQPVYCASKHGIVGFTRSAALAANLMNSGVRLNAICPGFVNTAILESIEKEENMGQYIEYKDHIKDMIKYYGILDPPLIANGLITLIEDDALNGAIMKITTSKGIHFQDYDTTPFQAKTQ
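NADH formation kinetics: reaction with 30 uM PGE2 and 1 mM NAD+ (final), 20 nM enzyme, Tris-HCl pH 8 with Tween 20, after 15 min compound preincubation at room temperature. Fluorescence change, last versus first of five reads.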
HTT ATP protect: cytoprotection in Huntington HTT-Q103 PC12 cell model; Potency, µM (series often up to 56.4 µM), without a hit: cytoprotection (ATP increase), most hits filed as activators; PC12 HTT-Q103 induced, cytoprotection, ATP luminescence, 40 h; 230,000 compounds, 0.14% hits; AID 1471; active means well fitted curve in the direction sought with a large enough effect; inconclusive means small, poorly fitted or top-dose-only effect, or another doubt; inactive means no such curve, though single readings can be large; an effect the other way counts as inactive or inconclusive; further: % of control where 0% means no effect; nearly all actives have a fitted effect of over 45% in size
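Cells were plated at 1500 per well in phenol red-free DMEM with 5% equine and 5% calf serum. Tebufenozide (100 nM final) and compounds were added, then ATPlite reagent, and luminescence was read.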
JMJD2E inh: inhibitors of human JMJD2E histone demethylase | AID 2147 | JMJD2E catalytic domain, FDH-coupled NADH fluorescence (FDH is formaldehyde dehydrogenase) | Potency, µM (series often up to 57.1 µM), inactives show at the highest dose activity change, negative = inhibition, hits mostly inhibitors | B2RXH2 | 230,000 compounds, 1.6% hits;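 further: 0% = wells with enzyme and -100% = buffer wells without enzyme; nearly all actives have a fitted effect of over 50% in size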
* hit, by the source's call; u = inconclusive; x = no result shown; [ ] = remark or other dose. Unless noted, the call rests on the fitted dose curve; in most records, active means well fitted inhibition curve with a large enough effect (not every such curve was filed as active); inconclusive means small, poorly fitted or top-dose-only effect, or another doubt; inactive means no such curve, though single readings can be large or run the other way. Potency means the concentration at half of the fitted maximal effect.

SMILES	LMNA splice mod	ALDH1A1 block	HttQ103 aggreg	HPGD block	HTT ATP protect	JMJD2E inh
CCCOc1ccc2oc(=O)c3c(c2c1)CCCN3C(=O)CN1CCN(C(=O)c2ccco2)CC1	-1%	u	0%	-10%	28%[10 µM]	u
Cc1cccc(Nc2nc3c(s2)CCCC3)c1	u	20µM*	-7%	-13%	-35%[10 µM]	8%
Nc1cc(S(=O)(=O)Nc2ccc(Cl)cc2)ccc1N1CCOCC1	x	x	15%[9.22 µM]	x	33%[10 µM]	-7%
C=CCNC(=O)c1onc(CSc2ccc(C(C)C)cc2)c1C(=O)O	u	-11%	-7%	14µM*	5%	-4%
Cc1ccccc1N=C/C=C1\N(C)c2ccccc2C1(C)C	u	-14%	14µM*	-16%	-61%	u
C[C@@H](C(=O)O)c1cccc(C(=O)c2ccccc2)c1	-8%	-5%[20.9 µM]	11%	-7%	u	-4%[25.5 µM]
O=C(O)CCCN=Cc1c(O)c2ccccc2oc1=O	x	u	1%	x	-71%	-2%
Cn1cccc1CC(=O)NNC(=S)NC(=O)c1ccccc1Br	u	-5%	-17%	x	15%[10 µM]	-24%
Cn1nc(C(F)(F)F)c(C(=O)Nc2ccc(C(F)(F)F)cc2)c1Cl	0%	4%	10%	-15%	-18%	4%
CCn1ccc2cc(S(=O)(=O)N3CCCN(C(=O)NCC(C)C)CC3)ccc21	5%[46 µM]	x	x	x	x	x
CCn1c(-c2cc(C3CC3)nc3ccccc23)n[nH]c1=S	17%	u	u	13µM*	x	-20%
Cc1cccc(C)c1NC(=O)CSc1ncnc2nc[nH]c12	-8%	6%	-23%	-11%	17%[10 µM]	-5%
Nc1ccc(O)c(C(=O)O)c1	u	u	4%	11µM*	23%	u
Cc1cc(-c2ccccc2)nc(Oc2ccc(C(C)(C)C)cc2)c1S(C)(=O)=O	u	-12%	-1%	-11%	-10%	-28%
Cc1c(Cl)c([N+](=O)[O-])nn1CCCC(=O)Nc1sc2c(c1C#N)CCC2	-13%	13µM*	0%	u	-3%[10 µM]	1%
Cc1cc(Sc2nc(NC(C)C)nc(NC(C)C)n2)nc(Cl)n1	x	u	0%	x	u	-6%
CCOC(=O)C1(CCCc2ccccc2)CCN(C(=O)C2CCCO2)CC1 (centres undefined)	u	u	30%[9.22 µM]	x	29%[10 µM]	-38%
O=C1c2ccccc2C(=O)N1c1cccc(-c2nc3ccccc3o2)c1	7%	5%	8%	-7%	-32%	0%
O=C(Nc1nnc(-c2ccncc2)o1)c1ccccc1	-1%[46 µM]	u	u	x	-46%	u
CCOC(=O)C1=C(c2ccccc2)NC(=S)NC1c1cccc([N+](=O)[O-])c1 (centres undefined)	-11%	0.89µM*	-10%	x	11%[10 µM]	0%
CCN1CCS/C1=C\C=C\C1=[N+](CC)CCS1	u	-9%	1.1µM*	x	-66%	x
CC(=O)N1CCN(c2ccc(NC(=O)c3ccc(N4CCCC4)c([N+](=O)[O-])c3)cc2Cl)CC1	1%	7.9µM*	-5%	-5%	-7%[10 µM]	11%
COc1cccc(-n2c(C)cc(/C=C3/C(=N)N4C(=NC3=O)SN=C4S(C)(=O)=O)c2C)c1	x	32µM*	5%	x	-66%	u
O=C1C(Nc2ccccc2)=C/C(=N/S(=O)(=O)c2cccs2)c2ccccc21	u	u	6.3µM*	-11%	-94%[10 µM]	u
COc1c(C=O)c(O)cc2c1C(=O)c1ccccc1C2=O	x	3.5µM*	x	x	u	x
SMILES	LMNA splice mod	ALDH1A1 block	HttQ103 aggreg	HPGD block	HTT ATP protect	JMJD2E inh
COc1ccc(NC(=O)C2CC(=O)N/C(=N/NC(=O)c3ccc(Cl)cc3)S2)cc1 (centres undefined)	x	-1%	3%[9.22 µM]	x	16%[10 µM]	u
CC1=NN(c2ccc([N+](=O)[O-])cc2)C(=O)/C1=C\N(C)C	-12%	u	-16%	-9%	-3%[10 µM]	-5%
O=C(CSc1ccccc1)Nc1nnc(COc2ccc(Cl)cc2)s1	5%	3.2µM*	8%	3.5µM*	10%[10 µM]	0%
CCCCNC(=O)CSc1nc2ccccc2n1S(=O)(=O)c1ccc(Cl)cc1	-4%	14%	-2%	2µM*	-7%[10 µM]	6%
Cc1ccc2cc(CN(Cc3cccs3)Cc3nnnn3CC3CCCO3)c(=O)[nH]c2c1 (centres undefined)	-5%	7.9µM*	-1%	-13%	-15%	-8%
Cc1ccc(-c2nc3ccccc3c(C(=O)NCc3cccs3)c2C)cc1	-3%	24µM*	2%	-27%	-24%	-9%
CC(C)C[C@@H](CC(=O)N[C@@H](CCC(=O)O)CC(=O)O)NC(=O)[C@@H]1CNCC[C@H]1NC(=O)C[C@H](CCCN)NC(=O)C[C@H](Cc1c[nH]c2ccccc12)NC(=O)[C@@H]1CCCC[C@H]1N	x	-1%	x	-6%	-34%	-18%
N#CC1=C(N)NC(SCC(=O)O)=C(C#N)C12CCCC2	4%	5.6µM*	-7%	13µM*	-4%	u
CN(C)S(=O)(=O)c1ccc2c(c1)nc(CCC(=O)Nc1ccc3c(c1)OCO3)n2C	u	5µM*	15%	-16%	x	-3%
CC1=NN2C(=N)/C(=C\c3ccc(SCc4ccccc4)o3)C(=O)N=C2S1	11%	-16%	5%	-22%	-26%	-17%
Cc1ccccc1CNC(=O)c1ccccc1	-11%	u	1%[1.84 µM]	16µM*	-5%	0%
Cc1ccc(-n2nc(C)c3c2OC(N)=C(C#N)C3c2ccccc2F)cc1 (centres undefined)	-11%	4µM*	u	-14%	15%	-6%
Cc1ccc(N/N=C2\CC(=O)c3ccccc32)cc1Cl	x	25µM*	-24%[9.22 µM]	x	-10%[10 µM]	22µM*
O=C(CSCC(=O)NC1CC1)Nc1ccc2ccccc2c1	4%	-2%	-8%	-7%	2%[10 µM]	13%
S=c1[nH]nc(COc2ccccc2)n1C1CCCCC1	3%	u	5%	22µM*	-7%	-21%
CCCCC(=O)Nc1sc2c(c1-c1nc3ccccc3s1)CCN(C(C)=O)C2	u	25µM*	0%	-20%	2%[10 µM]	u
CCS(=O)(=O)N1CC(=O)N(c2ccc(Cl)cc2C)C(C)(C(=O)NC2CCCCC2)C1 (centres undefined)	-1%[46 µM]	x	x	x	x	x
COc1cc(OC)cc(C(=O)N[C@H](C(=O)OCC(=O)NC(=O)c2cccn2C)C(C)C)c1	x	-10%	1%	x	-28%	-7%
Cc1ccc(S(=O)(=O)N2CCC(C(=O)NCCc3ccccn3)CC2)cc1	x	-5%	24%	x	-24%	-4%
Cc1ccc(CNC(=O)C2COc3ccccc3C2)cc1 (centres undefined)	15%[46 µM]	x	x	x	x	x
CN1CCC(=O)N(CCSc2ccc(Br)cc2)CC1	x	x	-6%[9.22 µM]	x	16%[10 µM]	2%
O=C(O)C1OC(Oc2c(-c3ccc(O)c(O)c3)oc3cc(O)cc(O)c3c2=O)C(O)C(O)C1O (centres undefined)	u	u	-8%	-15%	x	4.5µM*
CCOC(=O)c1c(S(=O)(=O)N2CCCC(C(=O)Nc3ccc(C)cn3)C2)c(C)n(C)c1C (centres undefined)	15%[46 µM]	x	x	x	x	x
COc1ccc(N=C2NN=C(c3c(C)[nH]c4ccccc34)CS2)cc1	u	14µM*	-8%	-23%	15%[10 µM]	u
CCOC(=O)C1CCN(C(=O)CCCOc2ccccc2)CC1	4%	u	22%	-15%	-3%[10 µM]	6%
O=C(Cc1cccs1)NCc1ccccc1F	11%	0%	9%	25µM*	9%[1.9 µM]	9%

Compound activity from PubChem BioAssay.
